# Laboratory results published in PubChem BioAssay (NCI).
# About 83,000 compounds went through this panel and 20% of them were active in at least one assay; those are over-represented in the sample as a whole.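 Plates (96-well) were seeded with cells, treated with compound at one concentration, and incubated for 48 hours before percent growth was determined.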 Unmarked numbers belong to inactive results. Calls of active or inactive are those of the source. Rule for the calls: active = growth percent below 10; inactive = the rest.
# Experiments:
# Experiment in all cases: NCI-60 one-dose screen, 48 h (100 = growth as untreated, 0 = no growth, -100 = all killed)
# HCT-15 colon = settings: 10 µM unless noted
# HT29 colon = settings: 10 µM unless noted
# SNB-75 CNS = settings: 10 µM
# SNB-19 CNS = settings: 10 µM unless noted
# U251 CNS = settings: 10 µM unless noted
# PC-3 prostate = settings: 10 µM unless noted
# SK-MEL-5 melanoma = settings: 10 µM unless noted
# UACC-62 melanoma = settings: 10 µM unless noted
# LOX IMVI melanoma = settings: 10 µM unless noted
# SK-MEL-28 melanoma = settings: 10 µM unless noted
SMILES,growth (HCT-15 colon),growth (HT29 colon),growth (SNB-75 CNS),growth (SNB-19 CNS),growth (U251 CNS),growth (PC-3 prostate),growth (SK-MEL-5 melanoma),growth (UACC-62 melanoma),growth (LOX IMVI melanoma),growth (SK-MEL-28 melanoma)
c1ccc(-c2cn(-c3ccccc3)c(-c3ccccc3)n2)cc1,60.9%,70.5%,81.3%,85.6%,56.4%,59.5%,108%,76.9%,69.3%,98.9%
COc1ccc(C2NN=C3c4ccccc4CCC32)cc1 (stereo not drawn),40%,44.5%,48.3%,76.5%,80.4%,66.6%,15.2%,49.9%,72.5%,76%
COc1cc(-c2ncn(/C=C\C(=O)OC(C)C)n2)cc(C(F)(F)F)c1,3.97% (active),-14% (active),-29.3% (active),11.8%,5.83% (active),18.2%,-38.4% (active),-10.9% (active),-73% (active),-18.3% (active)
Cc1nn(-c2ccc([N+](=O)[O-])cc2)c2ncnc(NCCc3ccccc3)c12,95.4%,103%,87.9%,97.2%,102%,88.7%,104%,90.5%,103%,106%
Cc1ccc(C(=O)NCCCNc2nccc(-n3ccc4cccnc43)n2)cc1,102%,106%,–,90.6%,93.2%,97.8%,99.5%,102%,97%,106%
COc1ccc(/C=C/c2c(C(C)=O)c(C)nc3ccccc23)cc1,95.8%,80.1%,–,82.1%,94.8%,76.1%,33.3%,52.4%,96.6%,–
Nc1cc2c([nH]c[n+]2CC#CCCl)c(SCC#CCCl)n1,-43.3% (active),-50.3% (active),–,-66.8% (active),-64.8% (active),-20.3% (active),-93.3% (active),-91.5% (active),-91% (active),–
COc1ccc(/C=C\c2cc(OC)c(OC)c(OC)c2)cc1OC(=O)c1cccc(Cn2cc(CCOC(=O)c3cccc(Cn4nnc5c4C(=O)c4ccccc4C5=O)c3)nn2)c1,10.5%,12.2%,–,28.6%,23.8%,22.8%,-28.8% (active),45.7%,21.2%,58%
Cc1nn(-c2ccc(Cl)cc2)c2ncnc(N/N=C/c3cccc([N+](=O)[O-])c3)c12,100%,90.7%,99.2%,96.4%,82.3%,39%,105%,109%,93.4%,105%
O=C1c2ccccc2-c2ccccc2C1(Cl)Cl,-60.2% (active),-38.4% (active),–,-83.5% (active),-90.1% (active),-29.5% (active),-95.5% (active),-83.4% (active),-31.8% (active),–
O=S(=O)(NCCNc1nccc(-c2c(-c3ccc(O)cc3)nc3sccn23)n1)c1cccc2ccccc12,100%,102%,–,99.7%,95.3%,97.5%,102%,106%,101%,111%
O=C(Nc1ccncc1)C(=O)c1cn(S(=O)(=O)c2ccc(Br)cc2)c2ccccc12,31%,11.6%,–,64.6%,42.7%,68.4%,14.5%,38.3%,41.6%,60.6%
COc1ccc2[nH]c(=O)c(/C=N/Nc3nc(-c4ccccc4)cs3)c(O)c2c1,20.5%,70.2%,–,75.4%,44.3%,58.9%,65.2%,62.7%,60%,76%
COc1ccc(C2C=C(c3ccc(Cl)cc3)N=C3SC=C(C)N32)c(Br)c1 (stereo not drawn),25.4%,4.51% (active),–,78.2%,49.7%,60.7%,48.9%,58.1%,16.7%,38.4%
C=C1CCC2C3(C)COC(C)(C)OC3CCC2(C)C1C/C=C1/C(=O)OCC1Oc1ccccc1OC (stereo not drawn),43%,56.4%,–,88.7%,100%,90.5%,95.4%,80.4%,-3.97% (active),101%
C=C1CCC2C(C)(CO)C(O)CCC2(C)C1C/C=C1/C(=O)OCC1O/C=C/c1ccccc1 (stereo not drawn),57.8%,56.6%,–,95.3%,83.8%,58.6%,82.1%,65.2%,36.8%,93.3%
CN(C)c1oc(C2OC2c2ccccc2)nc1C#N (stereo not drawn),106%,92.9%,–,83.2%,94%,101%,102%,76.1%,99.3%,87.8%
Fc1ccc(Nc2nc(NCCNc3ccnc4cc(Cl)ccc34)nc(N3CCOCC3)n2)cc1,10.5%,-45.5% (active),–,86.7%,39%,38.2%,43.2%,47.7%,15.5%,-98.5% (active)
O=C(Nc1ccc(NCCN2CCOCC2)nc1)c1ccc([N+](=O)[O-])cc1,105%,101%,–,106%,102%,98.5%,98.7%,94.6%,102%,115%
Cc1ccc(NS(=O)(=O)c2cc(C)ccc2C)cc1,32.9%,10.8%,–,53.1%,36.8%,57.6%,30.3%,40%,41%,61.5%
O=C(Nc1ccc2c(c1)OCO2)C(=O)c1c[nH]c2cc(F)ccc12,57.2%,62%,–,85.1%,58.4%,63.8%,58%,22%,8.88% (active),30.7%
Cc1ccc(S(=O)(=O)Nc2c(Br)cc(Br)cc2C(N)=O)cc1,103%,128%,–,90.2%,106%,96.3%,99.9%,98.5%,102%,100%
COc1cc(-c2nn(-c3cccc(NC(=O)c4ccc(N5CCOCC5)c(C(F)(F)F)c4)c3)cc2-c2ccncc2)ccc1Cl,16.7%,-13.3% (active),–,45.1%,2.49% (active),8.17% (active),3.41% (active),8.35% (active),13.7%,28.4%
O=C(Nc1cccc(-n2cc(-c3ccncc3)c(-c3ccc(Cl)c(O)c3)n2)c1)Nc1cc(C(F)(F)F)cc(C(F)(F)F)c1,-7.23% (active),-56% (active),–,11.3%,-83.8% (active),-32.4% (active),-94.7% (active),-65.6% (active),-94.1% (active),-62.4% (active)
Cn1ccc(Nc2nccc(Oc3ccc(C(=O)Nc4cccc(F)c4)c(Cl)c3)n2)c1,91.9%,100%,–,77.6%,96.2%,63.6%,39.5%,66.8%,91.9%,96.6%
CCCC(=O)Oc1ccc(/C(=C(\C)c2ccccc2)c2ccc(OCCN(CC)CC)cc2)cc1,49.7%,5.74% (active),–,85.7%,65.1%,60.7%,64.1%,80.4%,79.8%,68.3%
COc1ccc(-c2cc(-c3ccccc3)nc(SCCCC(=O)NO)n2)cc1OC,16.5%,15.1%,–,20%,1.87% (active),13%,-69.8% (active),-22.3% (active),-61.6% (active),21.5%
O=C1/C(=C/c2ccc([N+](=O)[O-])cc2)CN(C(=O)CCN2CCC(=NO)CC2)C/C1=C\c1ccc([N+](=O)[O-])cc1,-68.4% (active),-49.7% (active),–,-41.6% (active),-56.8% (active),-34.6% (active),-50.5% (active),-52.2% (active),-83.3% (active),-30.6% (active)
COc1ccc(-n2c(-c3ccccc3)c(-c3ccccc3)c3c(SCC(=O)N/N=C/c4ccc(Cl)cc4)ncnc32)cc1,105%,94.4%,–,100%,91.6%,83.3%,86.9%,86.7%,88.4%,104%
